The results in this text go back to PubChem BioAssay.

Calls of active or inactive are those of the source. The rule behind the calls is not given here.

The subject of this assay is Aerobactin synthetase IucA (Klebsiella pneumoniae, hypervirulent). Kind of assay: IucA enzyme inhibition, biochemical, LOPAC library, absorbance readout (AID 1346212).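 Note: 100% = no compound wells and 0% = no enzyme wells.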 The settings on record: IucA enzyme assay, absorbance (OD) readout; stronger effect = lower value;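 tested at 8 µM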.
In general, remaining activity refers to the signal under treatment as a percentage of the control signal. For the compound `OCc1cc(C(O)CNCCCCCCOCCCCc2ccccc2)ccc1O` (stereo not given), the remaining activity was 122% (inactive).
On to `CNC(=O)[C@H]1O[C@@H](n2cnc3c(N)ncnc32)C(O)[C@H]1O` (stereo not given in full), for which the remaining activity is 129% (inactive).
Consider `CNCCNS(=O)(=O)c1cccc2cnccc12`, for which the remaining activity is 102% (inactive).
Regarding `CC#CCOC(=O)c1c(C)nc2sc3c(c2c1N)CCC(O)C3` (stereo not given), the remaining activity is 113% (inactive).
Consider `COC(=O)C(N)Cc1ccc(Cl)cc1` (stereo not given), for which the remaining activity was 91.4% (inactive).
For the compound `O=C1N(c2ccccc2)c2ccccc2C1(Cc1ccncc1)Cc1ccncc1`, the remaining activity was 114% (inactive).
For `Cc1nc2sccn2c(=O)c1CCN1CCC(=C(c2ccccc2)c2ccc(F)cc2)CC1` the value was 123% (inactive); for `CCCN(CC1CC1)c1nc(C)nc(Nc2c(Cl)cc(Cl)cc2Cl)c1Cl`, 102% (inactive); for `CCCCCC(O)CCCC(=O)O` (stereo not given), 101% (inactive).
For `Nc1nc2[nH]c(=O)cnc2c(=O)[nH]1` the value was 89% (inactive); for `CCN(c1nc(N)c(C(=O)N=C(N)N)nc1Cl)C(C)C`, 109% (inactive); for `Cc1ccccc1CNc1ncnc2c1ncn2[C@@H]1O[C@H](CO)[C@@H](O)[C@H]1O`, 122% (inactive).
The value for `CCC(C)N(C)C(=O)c1cc2ccccc2c(-c2ccccc2Cl)n1` (stereo not given) was 116% (inactive).
In the case of `CCCCCC[C@@H]([C@@H](C)O)n1cnc2c(N)ncnc21`, the remaining activity is 99.4% (inactive).
Regarding `OC[C@H]1NC[C@H](O)[C@@H](O)[C@@H]1O`, the remaining activity was 100% (inactive).
For the compound `COCc1nc2c([nH]1)c(=O)n(C)c(=O)n2CC(C)C`, the remaining activity was 112% (inactive).
As to `CNC(=O)[C@H]1O[C@@H](n2cnc3c(NCc4cccc(I)c4)nc(Cl)nc32)[C@H](O)[C@@H]1O`, the remaining activity was 103% (inactive).
For `CCN1C(=O)C=CC1=O`, the remaining activity is 102% (inactive).
For `COc1ccc(/C=C/C(=O)Nc2ccccc2C(=O)O)cc1OC`, the remaining activity is 92.2% (inactive).
The value for `COc1ccc(CCN(C)CCc2ccc(OC)c(OC)c2)cc1OC` was 122% (inactive); that for `COc1cc2c(cc1C(F)(F)F)N(C(=O)Nc1cc(F)cc(-c3cccnc3)c1)CC2` was 120% (inactive); that for `CN(C)CC/C=C1/c2ccccc2Sc2ccc(Cl)cc21` was 115% (inactive).
In the case of `CC(C)C[C@H](NC(=O)[C@H](O)[C@H](N)Cc1ccccc1)C(=O)O`, the remaining activity is 120% (inactive).
`OC[C@H]1O[C@@H](n2cnc3c(NCCc4ccccc4)ncnc32)[C@H](O)[C@@H]1O`: the remaining activity is 92.7% (inactive).
Consider `CC(=O)N[C@H](C(=O)O)C(C)(C)SN=O`, for which the remaining activity was 117% (inactive).
For `CC1(C)CCC=[N+]1[O-]` the value was 120% (inactive).
Take `Nc1nnc(-c2cccc(Cl)c2Cl)c(N)n1`: the remaining activity was 114% (inactive).
Take `O=C1CCC(c2ccc(-n3ccnc3)cc2)=NN1`: the remaining activity was 111% (inactive).
For `CCCCCCCCCCCCCCCC(=O)OC(CC(=O)O)C[N+](C)(C)C` (stereo not given) the value was 116% (inactive); for `Oc1ccccc1O`, 112% (inactive); for `O=C1Cc2c([nH]c3ccc(Br)cc23)-c2ccccc2N1`, 125% (inactive).
On to `C(=C\c1ccccc1)/CN1CCN(C(c2ccccc2)c2ccccc2)CC1`, for which the remaining activity is 113% (inactive).
With `O=C(O)Cc1c[nH]c2ccc(O)cc12`, the remaining activity is 101% (inactive).
For `Cc1[nH]c(=O)c(C#N)cc1-c1ccncc1`, the remaining activity was 123% (inactive).
Take `CNc1ncnc2c1ncn2[C@@H]1O[C@H](CO)[C@@H](O)[C@H]1O`: the remaining activity is 125% (inactive).
As to `NCC(O)(CS(=O)(=O)O)c1ccc(Cl)cc1` (stereo not given), the remaining activity is 103% (inactive).
Regarding `O=C(Nc1nc2ccccc2n1CCN1CCOCC1)c1cccc([N+](=O)[O-])c1`, the remaining activity was 120% (inactive).
Take `C=CCn1c(=O)c2c(nc(-c3ccc(S(=O)(=O)O)cc3)n2C)n(C)c1=O`: the remaining activity is 128% (inactive).
For the compound `O=C1O/C(=C/Br)CCC1c1cccc2ccccc12` (stereo not given), the remaining activity is 112% (inactive).
The value for `C#CC(N)CCC(=O)O` (stereo not given) was 122% (inactive).
